PubChem BioAssay (NCI)
The panel holds about 79,000 compounds, 15% with a hit somewhere; the sample as a whole holds those more often. Activity calls are given as the source filed them. Cut-off read from the data, not from the text of the source: active = growth inhibition above about 70%; inactive = the rest.

Legend:
[1] = NCI Yeast Anticancer Drug Screen. Data for the rad52 strain (AID 147);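 note: 0% = growth of vehicle-treated control cultures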; conditions: S. cerevisiae rad52 mutant growth inhibition, active compounds read high
In short: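 Compounds are applied to a genetically defined yeast strain lacking normal DNA damage repair, and inhibition of growth is expressed relative to cultures given vehicle only.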

[2] = NCI Yeast Anticancer Drug Screen. Data for the wt1 strain (AID 149);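 note: 0% = growth of vehicle-treated wt1 cultures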; conditions: S. cerevisiae wt1 strain (SPY 50644) growth inhibition, active compounds read high
In short: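 Vehicle-normalised growth inhibition; strain wt1; compound exposure.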

[3] = NCI Yeast Anticancer Drug Screen. Data for the rad50EPP+ strain (AID 151);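 note: 0% = growth of vehicle-treated control cultures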; conditions: S. cerevisiae rad50 mutant strain, active compounds read high
In short: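 Compounds were applied to the rad50EPP+ yeast strain, which bears a defined DNA repair alteration, and growth inhibition was determined relative to vehicle-treated cultures.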

[4] = NCI Yeast Anticancer Drug Screen. Data for the mgt1 strain (AID 153); conditions: S. cerevisiae mgt1 mutant growth inhibition, active compounds read high
In short: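 Strain: mgt1 yeast, one of a set carrying defined DNA damage repair or cell cycle control alterations. Compound-treated growth compared with vehicle.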

[5] = NCI Yeast Anticancer Drug Screen. Data for the rad50 strain (AID 155);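 note: 0% = growth of vehicle-only cultures of the same strain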; conditions: S. cerevisiae rad50 strain growth inhibition, active compounds read high
In short: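 A DNA repair-deficient yeast mutant serves as the test organism; compound-induced growth inhibition is calculated against vehicle-treated cells.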

[6] = NCI Yeast Anticancer Drug Screen. Data for the mec2-1 strain (AID 157); conditions: S. cerevisiae mec2-1 strain, active compounds read high
In short: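 Strain: mec2-1 (DNA repair/cell cycle alteration). Compound exposure, then growth measured; inhibition expressed relative to vehicle.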

[7] = NCI Yeast Anticancer Drug Screen. Data for the rad14 strain (AID 159);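 note: 0% = growth of vehicle-treated control cultures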; conditions: S. cerevisiae rad14 strain growth inhibition, active compounds read high
In short: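 Vehicle-treated cultures served as the baseline for growth inhibition of a DNA repair-mutant yeast strain exposed to each compound.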

[8] = NCI Yeast Anticancer Drug Screen. Data for the sgs1 mgt1 strain (AID 161);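 note: 0% = growth of cultures given vehicle only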; conditions: S. cerevisiae sgs1 mgt1 strain, active compounds read high
In short: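 Test agents were incubated with a DNA-repair-mutant yeast strain. Growth was then read and compared against vehicle-treated controls.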

[9] = NCI Yeast Anticancer Drug Screen. Data for the CLN2oe strain (AID 163);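 note: 0% = growth of vehicle-only control cultures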; conditions: S. cerevisiae CLN2oe strain, active compounds read high
In short: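 Growth of a genetically modified yeast strain is measured after compound exposure and compared with cultures given vehicle alone.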

[10] = NCI Yeast Anticancer Drug Screen. Data for the cln2 rad14 strain (AID 165);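 note: 0% = growth equal to vehicle treated cultures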; conditions: S. cerevisiae cln2 rad14 strain, active compounds read high
In short: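 Compounds are applied to the cln2 rad14 yeast strain, and growth is then compared with that of vehicle-treated cultures to give inhibition.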

[11] = NCI Yeast Anticancer Drug Screen. Data for the bub3 strain (AID 167); conditions: S. cerevisiae bub3 mutant strain, active compounds read high
In short: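 Inhibition values come from growth of compound-treated mutant yeast normalised to vehicle-treated controls.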

[12] = NCI Yeast Anticancer Drug Screen. Data for the wt2 strain (AID 169);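 note: 0% = growth of vehicle-treated yeast cultures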; conditions: S. cerevisiae wt2 strain growth inhibition, active compounds read high
In short: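 This strain belongs to a panel of yeast strains with defined genetic alterations in DNA damage repair or cell cycle control. Compounds are applied, and growth inhibition is measured against vehicle-treated cultures.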

[13] = NCI Yeast Anticancer Drug Screen. Data for the mlh1 strain (AID 171);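 note: 0% = growth of vehicle-treated control cultures of the same strain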; conditions: S. cerevisiae mlh1 strain growth inhibition, active compounds read high
In short: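 Growth of the mutant yeast strain after compound exposure, expressed as inhibition relative to vehicle-only controls.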

[14] = NCI Yeast Anticancer Drug Screen. Data for the sgs1 strain (AID 173);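 note: 0% = growth of vehicle-only control cultures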; conditions: S. cerevisiae sgs1 mutant, active compounds read high
In short: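 Growth of a yeast strain bearing a defined genetic alteration is measured after compound treatment. Inhibition is expressed relative to vehicle-only controls.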

[15] = NCI Yeast Anticancer Drug Screen. Data for the mlh1 rad18 strain (AID 175); conditions: S. cerevisiae mlh1 rad18 strain growth inhibition, active compounds read high
In short: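 Read-out is yeast growth inhibition, calculated against vehicle-only controls. The compound was applied to a strain engineered with DNA damage repair alterations.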

[16] = NCI Yeast Anticancer Drug Screen. Data for the rad18 strain (AID 177); conditions: S. cerevisiae rad18 mutant growth inhibition, active compounds read high
In short: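 Growth of the mutant yeast strain after compound exposure, normalised to vehicle-only cultures.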

[17] = at 5.0 µM (retest, dose inferred, filed as 0.5)
[18] = at 50.0 µM (retest, dose inferred, filed as 5.0)

Measured: growth inhibition

COC1=CC(=O)C(C2(OC(C)C)OC(=O)C(Cl)=C2Cl)=CC1=O (stereo not drawn)
active: [1]; at 11.0 µM 99% | [1]; at 33.0 µM 99% | [1]; at 100.0 µM 99% | [2]; at 11.0 µM 97% | [2]; at 33.0 µM 99% | [2]; at 100.0 µM 99% | [3]; at 11.0 µM 94% | [3]; at 33.0 µM 99% | [3]; at 100.0 µM 99% | [4]; at 11.0 µM 99% | [4]; at 33.0 µM 99% | [4]; at 100.0 µM 99% | [5]; at 11.0 µM 99% | [5]; at 33.0 µM 99% | [5]; [18] 99% | [5]; at 50.0 µM 96.2% | [5]; at 100.0 µM 99% | [6]; at 11.0 µM 100% | [6]; at 33.0 µM 100% | [6]; [18] 99% | [6]; at 50.0 µM 86.7% | [6]; at 100.0 µM 99% | [7]; at 11.0 µM 99% | [7]; at 33.0 µM 99% | [7]; at 100.0 µM 99% | [8]; [18] 99% | [8]; at 50.0 µM 99.5% | [9]; at 3.7 µM 87% | [9]; at 11.0 µM 99% | [9]; at 33.0 µM 99% | [9]; at 100.0 µM 99% | [10]; [18] 99% | [11]; at 11.0 µM 99% | [11]; at 33.0 µM 99% | [11]; [18] 99% | [11]; at 100.0 µM 99% | [12]; at 11.0 µM 98% | [12]; at 33.0 µM 99% | [12]; at 100.0 µM 99% | [13]; at 11.0 µM 99% | [13]; at 33.0 µM 99% | [13]; at 100.0 µM 99% | [14]; at 11.0 µM 99% | [14]; at 33.0 µM 99% | [14]; at 100.0 µM 99% | [15]; [18] 99% | [15]; at 50.0 µM 91.8% | [16]; at 11.0 µM 99% | [16]; at 33.0 µM 99% | [16]; at 100.0 µM 99%
inactive: [1]; at 1.2 µM 1% | [1]; at 3.7 µM 22% | [2]; at 1.2 µM 1% | [2]; at 3.7 µM 8% | [3]; at 1.2 µM 8% | [3]; at 3.7 µM 48% | [4]; at 1.2 µM -3% | [4]; at 3.7 µM 17% | [5]; at 1.2 µM 1% | [5]; at 3.7 µM 33% | [5]; [17] 56% | [6]; at 1.2 µM 8% | [6]; at 3.7 µM 65% | [6]; [17] 47% | [7]; at 1.2 µM 3% | [7]; at 3.7 µM 37% | [8]; [17] 53% | [9]; at 1.2 µM 0% | [10]; [17] 30% | [10]; at 50.0 µM 63.5% | [11]; at 1.2 µM 0% | [11]; at 3.7 µM 34% | [11]; [17] 30% | [11]; at 50.0 µM 59.9% | [12]; at 1.2 µM -1% | [12]; at 3.7 µM 10% | [13]; at 1.2 µM 2% | [13]; at 3.7 µM 27% | [14]; at 1.2 µM 2% | [14]; at 3.7 µM 37% | [15]; [17] 43% | [16]; at 1.2 µM 7% | [16]; at 3.7 µM 49%
